Measured values published in PubChem BioAssay (NCATS).
Records with an inconclusive call do not appear. Calls of active or inactive are those of the source. Unless noted, calls follow the shape of the dose curve; as a rule, active = well fitted curve in either direction with a large enough effect (not every such curve was filed as active); inconclusive = small, poorly fitted or top-dose-only effect, or another doubt; inactive = flat fitted curve, though single readings scatter.

Experiments:
[1] = biological target: Lysosomal acid glucosylceramidase (Homo sapiens) (UniProt P04062); test: Glucocerebrosidase-p2 (AID 348; in the data active = potency below about 10 µM; also: potency is read from the fitted curve at half-maximal effect); conditions: purified GBA, blue fluorogenic substrate, 40 min
Chain of Lysosomal acid glucosylceramidase (Homo sapiens) (P04062 whole entry, looked up): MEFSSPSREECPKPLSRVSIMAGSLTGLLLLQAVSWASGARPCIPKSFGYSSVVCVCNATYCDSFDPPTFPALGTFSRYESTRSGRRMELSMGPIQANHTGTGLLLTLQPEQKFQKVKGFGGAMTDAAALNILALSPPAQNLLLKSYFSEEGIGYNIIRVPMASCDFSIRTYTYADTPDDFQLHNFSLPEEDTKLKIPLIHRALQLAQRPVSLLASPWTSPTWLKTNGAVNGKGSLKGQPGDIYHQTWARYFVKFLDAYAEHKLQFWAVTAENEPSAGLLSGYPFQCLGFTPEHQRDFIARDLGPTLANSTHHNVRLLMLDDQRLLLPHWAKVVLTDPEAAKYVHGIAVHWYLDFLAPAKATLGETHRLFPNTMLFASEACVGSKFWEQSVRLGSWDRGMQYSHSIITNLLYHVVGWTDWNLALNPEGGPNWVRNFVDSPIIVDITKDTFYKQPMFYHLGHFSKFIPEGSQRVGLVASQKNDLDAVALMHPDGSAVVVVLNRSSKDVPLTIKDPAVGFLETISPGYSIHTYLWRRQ
How it was run: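 Normal human glucocerebrosidase (0.2 nM) with blue fluorogenic substrate (80 uM final) in citrate/phosphate pH 5.9 with 10mM sodium taurocholate, 0.01% tween-20; 40 min RT, NaOH/glycine stop; fluorescence Ex 365/Em 440; AC50 from a titration from 0.6 nM upwards.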

[2] = AP1 Signaling Pathway (AID 357); conditions: ME-180 AP-1-bla reporter, EGF-induced, beta-lactamase ratio, 5 h; at 7.69 µM (top of the series) unless noted; also: % is scaled to controls: 0 for no effect and ±100 for the full control effect
How it was run: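 AP-1-bla ME-180 cells, Opti-MEM + 0.5% dialyzed FBS, plated overnight 37 °C. Cpd titration + EC50 EGF, 5 h 37 °C. CCF4 2.5 h RT; ex 405, em 460/530 ratio → %activity, AC50.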

[3] = NFAT Signaling Pathway (AID 444); conditions: Jurkat NFAT-bla M1, carbachol, beta-lactamase ratio, 5 h; at 7.69 µM (top of the series) unless noted;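 also: carbachol stimulus at about its EC50 of 1 µM final; % is scaled to controls: 0 for no effect and ±100 for the full control effect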
How it was run: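 Jurkat cells with NFAT-driven β-lactamase reporter and co-expressed M1 receptor, stimulated with carbachol (final 1 uM, ~EC50), compound titration, 5 h at 37 °C. CCF4 loaded 1 h at RT; 460/530 nm ratio gave %activity and AC50.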

[4] = Stat Signaling Pathway (AID 446); conditions: ME-180 SIE beta-lactamase reporter, IL-6 stimulated, 5 h; at 7.69 µM (top of the series) unless noted;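 also: ME-180 cervical cancer cells given 40 pM IL-6 alongside compound; SIE-controlled beta-lactamase reporter measured as 460/530 nm FRET emission ratio; % is scaled to controls: 0 for no effect and ±100 for the full control effect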
How it was run: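 FRET read-out (405 nm excitation, 460/530 nm emission) of a beta-lactamase reporter under a STAT-inducible element in ME-180 cervical carcinoma cells. Cells with compound receive 40 pM IL-6 for 5 h. Values are normalised to AC90 stimulation and AC90 JAK-inhibitor controls.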

[5] = biological target: Glucocorticoid receptor (Homo sapiens) (UniProt P04150); test: GR-EFC Redistribution (AID 451; calls by dose curve; also: potency is read from the fitted curve at half-maximal effect); conditions: CHO-K1 GR-EFC translocation, beta-gal luminescence, 2 h
Chain of Glucocorticoid receptor (Homo sapiens) (P04150 whole entry, looked up, the tested form may be a part): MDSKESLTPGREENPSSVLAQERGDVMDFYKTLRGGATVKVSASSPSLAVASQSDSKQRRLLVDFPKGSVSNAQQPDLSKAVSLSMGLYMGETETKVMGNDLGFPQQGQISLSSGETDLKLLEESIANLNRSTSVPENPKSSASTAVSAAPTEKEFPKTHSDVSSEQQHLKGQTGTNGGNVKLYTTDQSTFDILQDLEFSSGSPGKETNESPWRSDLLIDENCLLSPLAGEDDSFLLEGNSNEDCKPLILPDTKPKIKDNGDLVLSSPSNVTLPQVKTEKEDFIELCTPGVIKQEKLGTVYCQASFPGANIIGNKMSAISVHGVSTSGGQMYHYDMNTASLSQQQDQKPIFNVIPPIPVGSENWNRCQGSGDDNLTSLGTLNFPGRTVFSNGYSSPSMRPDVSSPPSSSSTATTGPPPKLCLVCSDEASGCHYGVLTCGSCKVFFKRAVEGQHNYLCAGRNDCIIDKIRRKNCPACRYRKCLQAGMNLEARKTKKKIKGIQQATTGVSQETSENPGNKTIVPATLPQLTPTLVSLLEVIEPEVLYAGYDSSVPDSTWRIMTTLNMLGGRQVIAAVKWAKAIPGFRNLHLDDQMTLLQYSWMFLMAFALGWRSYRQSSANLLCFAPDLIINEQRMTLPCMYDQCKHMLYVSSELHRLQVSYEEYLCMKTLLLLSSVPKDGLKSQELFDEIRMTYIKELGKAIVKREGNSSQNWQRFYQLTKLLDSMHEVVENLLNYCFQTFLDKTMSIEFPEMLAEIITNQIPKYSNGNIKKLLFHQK
How it was run: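 CHO-K1 cells expressing nuclear EA and GR-ED fragments of b-gal; compounds titrated up to 46 uM final, 2 h at 37 C. GR nuclear translocation read as complemented b-gal luminescence after 1 h RT detection.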

[6] = biological target: Mitogen-activated protein kinase 10 (Mus musculus) (UniProt Q61831); test: JNK3 AlphaScreen Assay (AID 530); conditions: JNK3 lysate, c-Jun phosphorylation; series mostly up to 57.1 µM;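 also: kinase came from lysate of stimulated human HepG2 cells; signal reports phosphorylation of biotinylated GST-cJun 1-79 at Ser73 with 10 µM ATP; % is scaled to controls: 0 for no effect and ±100 for the full control effect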
How it was run: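 HepG2 lysate (IL-1b/TNFa pre-activated) + biotin-GST-cJun 1-79 + anti-pSer73 cJun; cpd titration, 15 min RT; ATP 10 uM start; Tris pH 7.6, MgCl2, DTT, vanadate; beads in EDTA buffer; AlphaScreen.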

[7] = biological target: 3',5'-cyclic-AMP phosphodiesterase 4B (Homo sapiens) (UniProt Q07343); test: qHTS Assay for Inhibitors of PDE-IV (AID 607; active = well fitted activation curve with a large enough effect in the main read-out, with a control signal flat, not every such curve was filed as active; also: % of control where 0% means no effect); conditions: HEK293 ACTOne CNG channel cells, membrane potential fluorescence; series mostly up to 22.9 µM
Chain of 3',5'-cyclic-AMP phosphodiesterase 4B (Homo sapiens) (Q07343 whole entry, looked up): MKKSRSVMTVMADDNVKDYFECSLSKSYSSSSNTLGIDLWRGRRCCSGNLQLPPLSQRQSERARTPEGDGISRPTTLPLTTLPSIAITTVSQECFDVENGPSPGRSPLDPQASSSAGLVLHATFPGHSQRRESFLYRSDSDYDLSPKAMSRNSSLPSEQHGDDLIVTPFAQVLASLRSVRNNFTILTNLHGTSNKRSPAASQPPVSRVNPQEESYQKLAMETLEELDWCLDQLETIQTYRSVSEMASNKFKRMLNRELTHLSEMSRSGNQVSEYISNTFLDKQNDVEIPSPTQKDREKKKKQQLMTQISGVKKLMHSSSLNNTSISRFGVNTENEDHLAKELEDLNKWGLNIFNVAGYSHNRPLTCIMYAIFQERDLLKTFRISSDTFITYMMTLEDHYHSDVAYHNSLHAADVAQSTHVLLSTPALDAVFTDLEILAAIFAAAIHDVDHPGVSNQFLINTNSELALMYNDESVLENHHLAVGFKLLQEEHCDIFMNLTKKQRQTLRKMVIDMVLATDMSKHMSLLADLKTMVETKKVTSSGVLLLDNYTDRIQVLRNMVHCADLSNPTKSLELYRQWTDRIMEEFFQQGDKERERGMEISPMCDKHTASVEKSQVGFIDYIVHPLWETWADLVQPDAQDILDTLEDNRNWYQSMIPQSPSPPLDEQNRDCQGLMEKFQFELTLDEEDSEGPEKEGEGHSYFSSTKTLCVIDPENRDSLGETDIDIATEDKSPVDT
How it was run: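 Cell-based read-out of cAMP via a modified cyclic nucleotide-gated channel and membrane potential dye (535/590 nm) in HEK293 cells expressing PDE4 endogenously. Compounds tested up to 22.9 uM final; 100 uM RO 20-1724 reference.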

[8] = biological target: Cytochrome P450 3A4 (Homo sapiens) (UniProt P08684); test: qHTS Assay for Activators of Cytochrome P450 3A4 (AID 885; active = well fitted curve in the direction sought with a large enough effect; an effect the other way counts as inactive or inconclusive; also: nearly all actives have a fitted effect of over 65% in size); conditions: recombinant CYP3A4, Luciferin-PPXE luminescence, 60 min; series mostly up to 57.1 µM
Chain of Cytochrome P450 3A4 (Homo sapiens) (P08684 whole entry, looked up): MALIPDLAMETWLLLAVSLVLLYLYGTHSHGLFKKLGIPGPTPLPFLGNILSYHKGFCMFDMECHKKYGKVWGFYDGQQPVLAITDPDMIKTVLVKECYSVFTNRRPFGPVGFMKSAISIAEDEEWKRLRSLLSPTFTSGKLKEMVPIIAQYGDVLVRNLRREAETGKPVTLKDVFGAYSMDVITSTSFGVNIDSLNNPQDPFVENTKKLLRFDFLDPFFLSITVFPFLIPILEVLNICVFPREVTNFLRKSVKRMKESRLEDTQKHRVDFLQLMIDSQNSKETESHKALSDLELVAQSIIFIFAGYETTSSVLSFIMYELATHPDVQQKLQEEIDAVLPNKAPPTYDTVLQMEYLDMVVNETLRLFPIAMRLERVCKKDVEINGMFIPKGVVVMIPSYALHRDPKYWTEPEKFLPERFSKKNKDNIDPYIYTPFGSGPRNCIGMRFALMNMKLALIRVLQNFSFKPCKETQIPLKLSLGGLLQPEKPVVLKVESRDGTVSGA
How it was run: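 Luminescent readout of luciferin formed from 25 uM Luciferin-PPXE (KM level) by 20 nM CYP3A4 in 200 mM KPO4, with 60 min NADPH-driven reaction at room temperature after 10 min compound exposure. Ketoconazole (57 uM) defined 100% inhibition.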

[9] = qHTS Assay for Lipid Storage Modulators (AID 1519; calls by dose curve); conditions: Drosophila S3 cells, BODIPY lipid droplet/cell ratio, laser cytometry, cells loaded with oleic acid; for activity change, negative = inhibition: at 57.5 µM (top of the series)
How it was run: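 Cells seeded at 5,000 per well were treated with compounds over a concentration series and loaded with oleic acid (400 uM, as added). Lipid droplet fluorescence (488 nm excitation, 500-530 nm channel) was read by laser-scanning cytometry and normalized to 20 uM Triacsin C.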

[10] = Primary qHTS for small molecule stabilizers of the endoplasmic reticulum resident proteome: Secreted ER Calcium Modulated Protein (SERCaMP) assay (AID 1508630; active = well fitted curve in the direction sought with a large enough effect; an effect the other way counts as inactive or inconclusive; also: % is scaled to controls: 0 for no effect and ±100 for the full control effect); conditions: SH-SY5Y GLuc-SERCaMP (Gaussia luciferase released on ER calcium loss) secretion, thapsigargin, luminescence; series mostly up to 38.4 µM
How it was run: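 The SH-SY5Y reporter protocol was run at 3 concentrations up to 38.3 uM (primary) or 11 concentrations (follow-up): 16 h compound, 100 nM thapsigargin for 4 h, then extracellular luciferase luminescence.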

[11] = qHTS Assay for Identification of Small Molecule Agonists for Hypoxia Response Element Signaling Pathway (AID 914; active = well fitted activation curve with a large enough effect in the signal ratio, with a control signal flat, not every such curve was filed as active; the % refers to the signal ratio; also: % of control where 0% means no effect); conditions: ME-180 HRE-bla reporter, beta-lactamase ratio, CoCl2, 17 h; activation: stronger effect = higher value
How it was run: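 ME-180 cells carrying an HRE-driven beta-lactamase reporter were treated with compounds in a titration series plus an EC50 level of CoCl2 for 17 h at 37 degrees Celsius; CCF4 readout as the 460nm/530nm ratio gave AC50 values.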

[12] = biological target: Glucocorticoid receptor (Homo sapiens) (UniProt P04150); test: GR-GFP Redistribution (AID 450;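 active = compounds whose dose series gives a full or clear partial fitted curve of increased nuclear translocation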; also: potency is read from the fitted curve at half-maximal effect); conditions: U2OS GR-GFP nuclear translocation, laser cytometry, 2 h
[13] = Confirmation and Secondary Assay for Modulators of Hemoglobin Beta Chain Splicing at IVS2 654 locus (AID 910; active = well fitted curve in the direction sought with a large enough effect; an effect the other way counts as inactive or inconclusive;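 also: HeLa cells stably carrying EGFP split by mutant beta-globin IVS2-654 intron; % of control where 0% means no effect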); conditions: HeLa EGFP-654 splicing reporter, GFP fluorescence, 48 h; series mostly up to 38.3 µM
How it was run: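 HeLa cells stably expressing EGFP interrupted by β-globin IVS2-654 intron, seeded overnight in Opti-MEM/2% FCS, then treated 2 days at 37 °C. Restored splicing read as total peak GFP intensity per well by laser scanning cytometry (488 nm excitation, 500–520 nm emission); 500 nM antisense PNA as control.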

[14] = Confirmation and Secondary Assay for Modulators of Hemoglobin Beta Chain Splicing at IVS2 705 locus (AID 930; active = well fitted curve in the direction sought with a large enough effect; an effect the other way counts as inactive or inconclusive;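 also: HeLa cells stably expressing the EGFP-705 splicing reporter; % of control where 0% means no effect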); conditions: HeLa EGFP-705 splicing reporter, GFP fluorescence, 48 h; series mostly up to 38.3 µM
How it was run: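 HeLa cells stably carrying EGFP interrupted by mutant beta-globin IVS2-705 intron (CMV-driven) were seeded at 500 cells/well, treated next day with compound for 2 days at 37C; corrected splicing restores EGFP, read as total peak GFP intensity per well.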

[15] = biological target: Ubiquitin carboxyl-terminal hydrolase 1 (Homo sapiens) (UniProt O94782); test: Inhibitors of USP1/UAF1: Pilot qHTS (AID 504865; active = well fitted curve in the direction sought with a large enough effect; an effect the other way counts as inactive or inconclusive;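 also: rhodamine fluorescence freed from ubiquitin-rhodamine substrate followed over time; top concentration of the series differs between compounds; % is scaled to controls: 0 for no effect and ±100 for the full control effect; nearly all actives have a fitted effect of over 35% in size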); conditions: purified USP1/UAF1, Ub-rhodamine cleavage fluorescence; series mostly up to 54.9 µM
Chain of Ubiquitin carboxyl-terminal hydrolase 1 (Homo sapiens) (O94782 whole entry, looked up): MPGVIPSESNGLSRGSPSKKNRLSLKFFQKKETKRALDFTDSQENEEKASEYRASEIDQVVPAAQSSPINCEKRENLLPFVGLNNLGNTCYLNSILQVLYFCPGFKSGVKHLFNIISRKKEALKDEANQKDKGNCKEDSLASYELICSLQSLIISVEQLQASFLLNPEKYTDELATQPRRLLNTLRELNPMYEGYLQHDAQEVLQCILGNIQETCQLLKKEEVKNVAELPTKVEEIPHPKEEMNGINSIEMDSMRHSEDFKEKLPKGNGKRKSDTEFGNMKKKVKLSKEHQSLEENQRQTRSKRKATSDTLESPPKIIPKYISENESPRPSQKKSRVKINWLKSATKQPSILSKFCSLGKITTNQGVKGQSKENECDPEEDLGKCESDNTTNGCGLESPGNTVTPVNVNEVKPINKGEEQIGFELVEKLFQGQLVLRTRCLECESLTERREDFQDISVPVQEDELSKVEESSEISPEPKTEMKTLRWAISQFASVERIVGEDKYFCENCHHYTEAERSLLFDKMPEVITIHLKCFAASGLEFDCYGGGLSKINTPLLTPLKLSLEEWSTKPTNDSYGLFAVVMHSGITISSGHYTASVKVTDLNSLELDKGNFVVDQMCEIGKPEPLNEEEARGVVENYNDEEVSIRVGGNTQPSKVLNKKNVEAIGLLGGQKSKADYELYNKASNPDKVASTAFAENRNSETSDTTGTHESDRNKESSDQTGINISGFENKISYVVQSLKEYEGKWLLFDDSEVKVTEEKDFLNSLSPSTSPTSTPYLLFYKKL
How it was run: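 1nM USP1/UAF1 + cpd, 15 min RT; start w/ Ub-Rho 150nM final; kinetic FL 480/540 nm, 6 reads q60 s. Buffer 50mM HEPES pH 7.8, 0.5mM EDTA, 1mM TCEP, 0.01% Tween-20, 0.1 mg/ml BSA.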

[16] = measured here: cell count channel max response
[17] = measured here: lipid channel max response

| SMILES | Potency [1] | activity change, negative = inhibition [2] | activity change, negative = inhibition [3] | activity, negative = inhibition [4] | Potency [5] | Potency [6] | Potency [7] | Potency [8] | activity change, negative = inhibition [9] | max response [9, 16] [%] | max response [9, 17] [%] | outcome [10] | activation [11] | Potency [12] | Potency [13] | outcome [14] | Potency [15] |
| --- | --- | --- | --- | --- | --- | --- | --- | --- | --- | --- | --- | --- | --- | --- | --- | --- | --- |
| Cn1cccc1C(=O)N1CCC[C@@]2(CCN(C(=O)Nc3cccc(C#N)c3)C2)C1 | > 11.4 µM (inactive) | -6.67% (inactive) | 10.5% (inactive) | -3.81% (inactive) | > 46 µM (inactive) | inactive | inactive | inactive | 5.85% (inactive) | 14.3 | 24.9 | inactive | – | – | – | – | – |
| O=C(Nc1ccccc1)N1CC2(CCN(S(=O)(=O)c3ccccc3)CC2)C1 | > 11.4 µM (inactive) | -1.41% (inactive) | 16.1% (inactive) | -2.14% (inactive) | > 46 µM (inactive) | inactive | inactive | – | -5.83% (inactive) | 0.332 | -5.36 | inactive | -12.4% (inactive) | – | – | – | – |
| O=C(c1ccco1)N1CCC[C@@]2(CCN(c3ncccn3)C2)C1 | > 11.4 µM (inactive) | -6.68% (inactive) | -7.21% (inactive) | -5.91% (inactive) | > 46 µM (inactive) | inactive | inactive | – | 3.43% (inactive) | 17.7 | 23.3 | inactive | – | – | – | – | – |
| COc1ccc(NC(=O)N2CCCC3(CCN(C(=O)c4ccncc4)CC3)C2)cc1 | > 11.4 µM (inactive) | -8.03% (inactive) | -13.4% (inactive) | -2.92% (inactive) | > 46 µM (inactive) | inactive | inactive | – | 4.52% (inactive) | 10.2 | 18.3 | inactive | – | – | – | – | – |
| COCC(=O)N1CCC[C@@]2(CCN(C(=O)Nc3ccccc3)C2)C1 | > 11.4 µM (inactive) | -5.16% (inactive) | 1.53% (inactive) | -3% (inactive) | > 46 µM (inactive) | inactive | inactive | – | 5.08% (inactive) | 3.08 | 10.8 | inactive | – | – | – | – | – |
| Cn1cccc1C(=O)N1CCC2(CCN(Cc3ccc(C#N)cc3)CC2)CC1 | > 11.4 µM (inactive) | 11.1% (inactive) | – | -2.38% (inactive) | > 46 µM (inactive) | inactive | inactive | – | 0.873% (inactive) | 7.43 | 9.77 | inactive | – | – | – | – | – |
| O=C(c1cc(C(F)(F)F)cc(C(F)(F)F)c1)N1CCC2(CCN(Cc3ccncc3)CC2)CC1 | > 11.4 µM (inactive) | -22.8% (inactive) | – | 6.58% (inactive) | > 46 µM (inactive) | inactive | inactive | – | 3.65% (inactive) | 7.35 | 10.5 | inactive | – | – | – | – | – |
| c1cncc(-c2nccc(-n3ccnc3)n2)c1 | > 11.4 µM (inactive) | -19.4% (inactive) | – | -2.73% (inactive) | > 46 µM (inactive) | inactive | inactive | – | 7.22% (inactive) | 3.87 | 13.2 | inactive | – | > 46 µM (inactive) | inactive | inactive | inactive |
